Here are results for 19 compounds from PubChem BioAssay (NCI).

The nature of assay [1]: NCI Yeast Anticancer Drug Screen. Data for the rad50 strain (AID 155).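 Note: 0% = growth of vehicle-only cultures of the same strain.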 The note with it: S. cerevisiae rad50 strain growth inhibition, active compounds read high; at 50.0 µM unless noted. Summed up: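 Relative growth inhibition (compound vs vehicle) was measured in yeast with a defined repair-gene alteration.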
A short description of assay [2]: NCI Yeast Anticancer Drug Screen. Data for the mec2-1 strain (AID 157). Particulars: S. cerevisiae mec2-1 strain, active compounds read high; at 50.0 µM unless noted. The method in brief:
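Using mec2-1 yeast: add compound, measure growth, express inhibition versus vehicle-treated cultures.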

The nature of assay [3]: NCI Yeast Anticancer Drug Screen. Data for the sgs1 mgt1 strain (AID 161).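 Note: 0% = growth of cultures given vehicle only.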 The note with it: S. cerevisiae sgs1 mgt1 strain, active compounds read high; at 50.0 µM unless noted. Summed up: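 This yeast growth screen uses a strain with defined DNA-repair lesions; compound-treated growth is compared with vehicle-treated growth.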
Assay [4] is described as follows: NCI Yeast Anticancer Drug Screen. Data for the cln2 rad14 strain (AID 165).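 Note: 0% = growth equal to vehicle treated cultures.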 The note with it: S. cerevisiae cln2 rad14 strain, active compounds read high; at 50.0 µM unless noted. The method in brief: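 Yeast strain cln2 rad14, bearing defects in cell cycle control and DNA repair, serves as the test system; values reflect growth inhibition compared with vehicle.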
The nature of assay [5]: NCI Yeast Anticancer Drug Screen. Data for the bub3 strain (AID 167). Particulars: S. cerevisiae bub3 mutant strain, active compounds read high; at 50.0 µM unless noted. The method in brief: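 Screening used yeast with an engineered genetic alteration affecting cell cycle control. Compound-exposed cultures were compared with vehicle cultures, and reduced growth was taken as inhibition.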

The nature of assay [6]: NCI Yeast Anticancer Drug Screen. Data for the mlh1 rad18 strain (AID 175). Particulars: S. cerevisiae mlh1 rad18 strain growth inhibition, active compounds read high; at 50.0 µM unless noted. Summed up:
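Steps: expose repair-defective yeast to compound; measure growth; express inhibition against vehicle-treated controls.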

The structures appear in SMILES notation. “And” between values parts separate entries of the source, which are not always exact repeats. Equal values may be shown once. This is part of a sample that, as a whole, favours compounds with a hit. Of some 79,000 tested, about 15% had one in any assay. Unmarked numbers belong to inactive results. The source made the active and inactive calls. Cut-off read from the data, not from the text of the source: active = growth inhibition above about 70%; inactive = the rest.

On to `COC(=O)C1(C)CCCC2(C)C1CCC1(O)C(O)C(C(C)C)=CCC21` (centres undefined), for which the growth inhibition is 4.3% in assay [1]; -2.35% in assay [2]; 2.55% in assay [3]; -2.25% in assay [4]; -1.95% in assay [5]; 20.2% in assay [6].
For the compound `O=Cc1ccc(C=O)o1`, the growth inhibition in assay [1] was 4.25%; in assay [2], -1.8%; in assay [3], 28.9%; in assay [4], 6.3%; in assay [5], -11.7%; in assay [6], 14.2%.
For `Cc1cc(S(=O)(=O)Nc2nc(N)nc(N3N=CCC3C)n2)c(SCC(=O)O)cc1Cl` (centres undefined), the growth inhibition in assay [1] was -16%; in assay [2], 6.25%; in assay [3], 4.7%; in assay [4], -7%; in assay [5], -1.55%; in assay [6] it was 2.1%.
For `O/N=C/c1ccc(O)cc1`, the growth inhibition in assay [1] was -63.2%; in assay [2] it was -21.1%; in assay [3], -14.4%; in assay [4], -19.6%; in assay [5], 2.55%; in assay [6], -28.9%.
Regarding `CCOC(=O)CCC(Br)(Br)Br`, the growth inhibition in assay [1] is 10%; in assay [2], 16%; in assay [3], 1.7%; in assay [4], 12.8%; in assay [5] it was 4.6%; in assay [6] it was 10.2%.
Turning to `O=C(Oc1cccc(OC(=O)c2ccccc2O)c1)c1ccccc1O`, the growth inhibition was -1.05% in assay [1]; -7.95% in assay [2]; 9.8% in assay [3]; -30.8% in assay [4]; 25.9% in assay [5]; -5.35% in assay [6].
Turning to `COc1ccc(/C=C2\C(=O)Nc3ccccc32)cc1OC`, the growth inhibition in assay [1] is -3.4%; in assay [2], 5.45%; in assay [3] it was -9%; in assay [4] it was -10.4%; in assay [5], -1.95%; in assay [6] it was -4.4%.
On to `CN(C)C1=C(Cl)C(=O)C(=O)c2cccnc21`, for which the growth inhibition in assay [1] is 32.3%; in assay [2], -2.9%; in assay [3] it was 21.4%; in assay [4], 5.2%; in assay [5] it was -16.4%; in assay [6] it was 38.4%.
On to `C/C(=N\NC(N)=O)c1ccc(Br)c2ccccc12`, for which the growth inhibition in assay [1] was -19.1%; in assay [2] it was 12.9%; in assay [3], -3.35%; in assay [4], 4.05%; in assay [5], 1.05%; in assay [6], -1.2%.
For `C[n+]1ccc(/C=N/O)cc1`, the growth inhibition in assay [1] was -5.05%; in assay [2], -22.4%; in assay [3] it was -0.45%; in assay [4], 2.95%; in assay [5] it was 8.45%; in assay [6], -11.2%.
Consider `C[N+]1(Cc2ccco2)CCCCC1`, for which the growth inhibition in assay [1] was -12.6%; in assay [2], 9.65%; in assay [3] it was 0.15%; in assay [4], -14.4%; in assay [5], 9%; in assay [6] it was -6.85%.
On to `CC(C)CC(C(=O)NC1CCCCC1)N1C(=O)c2ccccc2C1=O` (centres undefined), for which the growth inhibition is -17.1% in assay [1]; 1.9% in assay [2]; -4.3% in assay [3]; -8.2% in assay [4]; -4.4% in assay [5]; 20.7% in assay [6].
With `O=C(O)CCCl`, the growth inhibition in assay [1] was -8.95% and -10.8%; in assay [2] it was 7.65% and -16.2%; in assay [3] it was 25.1% and -18.3%; in assay [4], -27.1% and -34.2%; in assay [5], -6.1% and -0.9%; in assay [6], 29.3%.
For `CC1(C)CC[C@]2(C(=O)O)CC[C@]3(C)C(=CC[C@@H]4[C@@]5(C)CC[C@H](OC6OC(CO)C(O)C(O)C6O)C(C)(C)[C@@H]5CC[C@]43C)[C@@H]2C1` (some centres undefined), the growth inhibition in assay [1] is 76.2% (active); in assay [2], 74.8% (active); in assay [3], 47.9%; in assay [4] it was 74.2% (active); in assay [5], 82.4% (active); in assay [6], 54.4%.
On to `CC/C(CC(=O)CCC(=O)Nc1c(C)cccc1C)=N\NC(=O)NN`, for which the growth inhibition was -19.4% in assay [1]; -22% in assay [2]; -4.15% in assay [3]; 24.6% in assay [4]; 3% in assay [5]; -8.5% in assay [6].
For `CCCCCCCCCCCCCCCCCCCCCCCCCCBr`, the growth inhibition in assay [1] is 0.85%; in assay [2] it was 0.8%; in assay [3] it was 9.7%; in assay [4], -9.95%; in assay [5] it was 10.4%; in assay [6], 11.7%.
For `OC1(c2nccc3ccccc23)CCN(CCc2ccccc2)CC1`, the growth inhibition in assay [1] is 46.5%; in assay [2] it was 33.4%; in assay [3] it was 55.8%; in assay [4], 40.5%; in assay [5], 17.9%; in assay [6], 34.8%.
Consider `O=C(Cc1cccnc1)c1cccnc1`, for which the growth inhibition is -52.3% in assay [1]; -18.9% in assay [2]; -8.15% in assay [3]; -11.9% in assay [4]; -15% in assay [5]; -7.55% in assay [6].
For `Cc1cccc(Nc2nc(C)nc3[nH]cc(-c4ccccc4)c23)c1`, the growth inhibition in assay [1] was -14.7%; in assay [2], -12.6%; in assay [3] it was -10.9%; in assay [4], -53.2%; in assay [5], -15.5%; in assay [6], -7.95%.
